Structures are written as SMILES. Several values for one entry are separate records, joined by “and”; a condition that tells them apart may be missing. Identical values can stand only once. The panel holds about 83,000 compounds, 20% with a hit somewhere; the sample as a whole holds those more often.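 Negative percent growth values reflect cell death: -40 means 40% of the cells present at the start died, and -100 means all died.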 Activity calls are given as the source filed them. Rule for the calls: active = growth percent below 10; inactive = the rest.

Growth data for seven molecules are collected here from PubChem BioAssay (NCI).

What all share (experiment): NCI-60 one-dose screen, 48 h (100 = growth as untreated, 0 = no growth, -100 = all killed)
What all share (conditions): 10 µM unless noted

Assay [1] has as its system SK-MEL-2 melanoma.
Assay [2] relates to EKVX NSCLC.
Assay [3] has as its system SN12C renal.
Assay [4] concerns UO-31 renal.
Assay [5] relates to TK-10 renal.
The subject of assay [6] is ACHN renal.
Assay [7] deals with CAKI-1 renal.
Assay [8] relates to A498 renal.
The subject of assay [9] is CCRF-CEM leukemia.
Assay [10] has as its system MOLT-4 leukemia.
The test system of assay [11] is SR leukemia.
The subject of assay [12] is RPMI-8226 leukemia.
The test system of assay [13] is OVCAR-8 ovarian.
The subject of assay [14] is OVCAR-5 ovarian.
Assay [15] concerns OVCAR-4 ovarian.
The subject of assay [16] is SK-OV-3 ovarian.
Assay [17] has as its system IGROV1 ovarian.
Assay [18] concerns OVCAR-3 ovarian.
Assay [19] relates to HS 578T breast.
Assay [20] deals with NCI/ADR-RES ovarian.

Consider `COc1cc(NC(=O)C(C)C)ccc1C(=O)NC(=S)Nc1ccc(S(N)(=O)=O)cc1`, for which the growth in assay [1] is 97.4% (inactive); in [2], 102% (inactive); in [3], 100% (inactive); in assay [4], 89.7% (inactive); in assay [5], 94.6% (inactive); in assay [6], 103% (inactive). Further, the growth was 96.7% (inactive) in assay [7]; 150% (inactive) in assay [8]; 97.5% (inactive) in assay [9]; 118% (inactive) in assay [10]; 111% (inactive) in [11]; 107% (inactive) in assay [12]. Moreover, the growth in assay [13] is 79.3% (inactive); in assay [14], 110% (inactive); in assay [15], 98.5% (inactive); in assay [16], 112% (inactive); in assay [17] it was 97.2% (inactive); in [18] it was 92% (inactive). The growth in assay [19] is 86.2% (inactive); in assay [20], 102% (inactive).

With `CC1(C)CC(=O)C2=C(C1)OC(N)=C(c1nc3ccccc3[nH]1)C2c1ccc(Cl)cc1` (stereo not given), the growth was 43.5% (inactive) and 112% (inactive) in assay [1]; 57% (inactive) and 100% (inactive) in [2]; 79.7% (inactive) and 105% (inactive) in assay [3]; 71.2% (inactive) and 86.4% (inactive) in [4]; 71.7% (inactive) and 106% (inactive) in assay [5]; 62.4% (inactive) and 106% (inactive) in assay [6]. The growth in assay [7] is 63.9% (inactive) and 103% (inactive); in [8] it was 66.9% (inactive) and 149% (inactive); in [9], 31.8% (inactive) and 102% (inactive); in assay [10], 17.6% (inactive) and 103% (inactive); in [11] it was 41.4% (inactive) and 97.8% (inactive); in assay [12] it was 45.8% (inactive) and 109% (inactive). The growth in assay [13] was 69.2% (inactive) and 108% (inactive); in assay [14], 101% (inactive) and 118% (inactive); in assay [15], 57.6% (inactive) and 109% (inactive); in assay [16], 111% (inactive) and 108% (inactive); in [17] it was 62.3% (inactive) and 108% (inactive); in [18], 47.8% (inactive) and 78.4% (inactive). For the same molecule, the growth is 6.8% (active) and 119% (inactive) in assay [19]; 78% (inactive) and 109% (inactive) in assay [20].

Take `CN(C)c1nc(NCCNS(=O)(=O)c2ccc(C(=O)/C=C/c3ccc(C(F)(F)F)cc3)cc2)nc(N2CCOCC2)n1`: the growth in [1] was 74.8% (inactive); in assay [2] it was 37.1% (inactive); in assay [3], 39.9% (inactive); in [4] it was -61.9% (active); in assay [5], 70.4% (inactive); in assay [6] it was -33.2% (active). The growth in assay [7] was -32.7% (active); in assay [8], 72.5% (inactive); in assay [9] it was -29% (active); in assay [10], -19.1% (active); in [11], -23% (active); in assay [12], -44.2% (active). Also, the growth in assay [13] is 1.73% (active); in assay [14] it was 5.43% (active); in assay [15] it was 56.5% (inactive); in assay [16], 76.2% (inactive); in assay [17], -93.9% (active); in assay [18] it was -43% (active). Further, the growth in assay [19] was 67.8% (inactive); in assay [20], -31.5% (active).

`CS(=O)(=O)Nc1cccc(-n2c(COc3ccc(OC(F)(F)F)cc3)nc3ccccc32)c1`: the growth in assay [1] was 86% (inactive) and 110% (inactive); in assay [2], 86.4% (inactive) and 98% (inactive); in assay [3], 113% (inactive) and 115% (inactive); in [4], 51.1% (inactive) and 87.7% (inactive); in assay [5], 105% (inactive) and 111% (inactive); in assay [6] it was 81% (inactive) and 109% (inactive). Also, the growth in assay [7] was 61.4% (inactive) and 99.4% (inactive); in assay [8], 98.2% (inactive) and 127% (inactive); in assay [9] it was 93.3% (inactive) and 99.8% (inactive); in [10], 80.3% (inactive) and 97% (inactive); in assay [11], 68.3% (inactive) and 83.2% (inactive); in [12], 76.7% (inactive) and 98.1% (inactive). In addition, the growth was 93.1% (inactive) and 110% (inactive) in [13]; 124% (inactive) in assay [14]; 84.9% (inactive) and 104% (inactive) in assay [15]; 76% (inactive) and 95.4% (inactive) in assay [16]; 56.4% (inactive) and 111% (inactive) in assay [17]; 107% (inactive) and 112% (inactive) in assay [18]. Also, the growth in [19] is 47.9% (inactive) and 101% (inactive); in assay [20] it was 88.2% (inactive) and 107% (inactive).

With `CN1CCN(CCS(=O)(=O)Nc2cc(-c3ccc4ncnc(Nc5ccc(F)c(Cl)c5)c4c3)cnc2Cl)CC1`, the growth in [1] was -52.2% (active); in assay [2] it was -22.2% (active); in assay [3], 27.7% (inactive); in assay [4], 18.2% (inactive); in assay [5], 1.24% (active); in assay [6] it was 23.2% (inactive). Besides, the growth in assay [7] was 6.32% (active); in assay [8] it was -30.9% (active); in assay [9], 8.02% (active); in assay [10], -49.7% (active); in assay [11] it was -45.4% (active); in [12], 75.2% (inactive). Besides, the growth in [13] is 22.4% (inactive); in assay [14] it was 16% (inactive); in [15], 32.3% (inactive); in [16], 3.06% (active); in assay [17], -34.8% (active); in [18] it was -31.7% (active). The growth in assay [19] was -23.3% (active); in assay [20], 78.4% (inactive).

Take `O=C(N/N=C/c1c[nH]c2ccccc12)Nc1ccc(F)c(Cl)c1`: the growth was -9.22% (active) in [1]; 40.9% (inactive) in assay [2]; 42.1% (inactive) in assay [3]; 37.1% (inactive) in assay [4]; 80.6% (inactive) in [5]; 41.7% (inactive) in [6]. In addition, the growth is 32.1% (inactive) in assay [7]; 66.6% (inactive) in [8]; 12.9% (inactive) in [9]; 10.4% (inactive) in [10]; 19.3% (inactive) in [11]; 27.5% (inactive) in assay [12]. In addition, the growth is 50.2% (inactive) in [13]; 60.1% (inactive) in assay [14]; 52.8% (inactive) in [15]; 38.6% (inactive) in assay [16]; 42.7% (inactive) in assay [17]; 18.9% (inactive) in [18]. Besides, the growth in assay [19] is 58.8% (inactive); in [20] it was 9.47% (active).

For the molecule `S=C(NCCc1ccccc1)Nc1ccc(OCc2nc3ccc(Cl)cc3[nH]2)cc1`, the growth in [1] was 16.5% (inactive); in [2], 33.1% (inactive); in assay [3], 11.6% (inactive); in assay [4], 13.9% (inactive); in [5], 62.4% (inactive); in assay [6], 14% (inactive). Besides, the growth is 25.2% (inactive) in assay [7]; 95.6% (inactive) in assay [8]; 9.55% (active) in assay [9]; 13.8% (inactive) in assay [10]; -7.42% (active) in assay [11]; 7.74% (active) in assay [12]. Further, the growth in assay [13] was 39.7% (inactive); in assay [14], 30.5% (inactive); in assay [15], 32.1% (inactive); in [16], 77.2% (inactive); in [17], 31.4% (inactive); in assay [18] it was 34.9% (inactive). In addition, the growth in assay [19] was 38.4% (inactive); in [20] it was 11.7% (inactive).
